# Compounds with a hit are over-represented: about 9.4% of the library has one in this group of screens.
# FLuc counter = firefly luciferase modulation, counter-screen for miR-21 project. P08659. purified FLuc, Km substrates, luminescence inhibition. Potency, µM (highest dose often 57.5 µM), usual class: inhibitors. 6.9% of 360,000 active; also: nearly all actives have a fitted effect of over 55% in size
# Target sequence (P08659 whole entry, looked up): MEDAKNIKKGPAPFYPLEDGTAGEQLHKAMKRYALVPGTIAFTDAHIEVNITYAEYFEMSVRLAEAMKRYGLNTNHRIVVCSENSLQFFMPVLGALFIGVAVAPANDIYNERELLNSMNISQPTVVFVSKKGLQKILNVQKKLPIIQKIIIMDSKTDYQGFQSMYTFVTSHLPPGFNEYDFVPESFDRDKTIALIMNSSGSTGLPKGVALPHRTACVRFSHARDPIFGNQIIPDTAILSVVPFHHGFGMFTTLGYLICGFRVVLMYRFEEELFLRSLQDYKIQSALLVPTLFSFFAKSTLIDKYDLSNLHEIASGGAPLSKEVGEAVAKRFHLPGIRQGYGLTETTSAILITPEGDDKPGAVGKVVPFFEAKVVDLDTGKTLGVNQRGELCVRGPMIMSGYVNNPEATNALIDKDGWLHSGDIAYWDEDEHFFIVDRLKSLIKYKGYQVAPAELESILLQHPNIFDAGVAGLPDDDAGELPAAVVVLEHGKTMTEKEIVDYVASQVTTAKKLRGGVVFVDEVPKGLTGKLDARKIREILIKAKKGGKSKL
#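 Purified P. pyralis luciferase (10nM final) with 10uM D-luciferin and 10uM ATP (Km levels) in 50mM Tris acetate pH 7.5, 10mM Mg acetate, 0.01% Tween-20, 0.05% BSA; qHTS 6-point titration, ~60 µM downward; luminescence read.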
# ELG1 repair inh = ELG1-dependent DNA repair inhibition; Potency, µM (doses to about 46.1 µM), most hits filed as inhibitors; HEK293T ELG1-luciferase reporter, luminescence, 16 h; DNA damage induced by 5-fluorouridine; AID 504467; 2.3% of 330,000 active; also: nearly all actives have a fitted effect of over 55% in size
#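 Step one: seed 2,000 cells per well. Step two: pin-transfer compound or DMSO alongside 5-fluorouridine. Step three: incubate 16 hr, 37 °C, 5% CO2. Step four: add ONE-Glo, wait 30 min, read luminescence.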
# Rab9 promoter act = activates the Rab9 promoter; Huh7 Rab9 promoter-luciferase reporter, luminescence, 24 h; AID 485297; Potency, µM (titrated, usually from 9.22 µM), hits mostly activators; 2.8% of 320,000 active; also: nearly all actives have a fitted effect of over 60% in size
#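 Huh7 cells stably carrying Rab9 promoter–luciferase reporter, plated 1500 cells/well, compound added after 2 h and incubated 24 h at 37 °C; luciferase luminescence then read after 10 min with detection reagent.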
# SMN2 splice up = SMN2 splice variant enhancement; Potency, µM (top dose mostly 46.1 µM), most hits filed as activators; AID 1458; HEK293 SMN2-luciferase splicing reporter, luminescence, 30-36 h; 2.8% of 210,000 active; also: nearly all actives have a fitted effect of over 55% in size
#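 HEK293 cells carry an SMN2 minigene-luciferase reporter in which exon 7 inclusion puts luciferase in frame. Cells were seeded at 2000 cells/well, attached for 10-12 hours, then exposed to compounds for 30-36 hours at 37C before ONE-Glo luminescence.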
# ELG1 genotoxic = induces genotoxicity in HEK293T cells with luciferase-tagged ELG1; HEK293T ELG1-luciferase reporter, luminescence, 16 h; Potency, µM (series often up to 46 µM), most hits filed as activators; 1.3% of 330,000 active; AID 504466; also: nearly all actives have a fitted effect of over 60% in size
#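 ELG1-luciferase HEK293T cells, 2,000/well; compound pinned in; 16 hr, 37 °C, 5% CO2; ONE-Glo, 30 min RT; luminescence on CCD imager.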
# NPC1 prom act = NPC1 promoter activation | Huh7 NPC1 promoter luciferase reporter, 24 h | Potency, µM (doses to about 9.22 µM), actives largely listed as activators | 2.4% of 320,000 active | AID 485313; also: nearly all actives have a fitted effect of over 60% in size
#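 Stable NPC1-promoter luciferase Huh7 line; cpd (DMSO) 24 h, 37 °C, 5% CO2; Amplite luciferase reagent 10 min RT; luminescence readout. qHTS format.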
# Numbers stand for hits; 0 = inactive; ? = inconclusive; - = not tested or not shown; [ ] = dose if it differs, or a comment. Calls follow the shape of the dose curve; as a rule, active = well fitted curve in the direction sought with a large enough effect; inconclusive = small, poorly fitted or top-dose-only effect, or another doubt; inactive = no such curve, though single readings can be large; an effect the other way counts as inactive or inconclusive.
SMILES,FLuc counter,ELG1 repair inh,Rab9 promoter act,SMN2 splice up,ELG1 genotoxic,NPC1 prom act
Cc1ccc(-c2cn(-c3ccc(SC(F)F)cc3)c3[n+]2CCC3)cc1,0,?,0,-,0,0
Cc1nn(C)c2c1c(-c1ccccc1)cc(=O)n2CC(=O)NC(C)c1ccccc1 (stereo not drawn),0,-,-,-,-,-
O=C(Nc1ccc(Cl)cc1)Nc1nnc(CSCc2ccccc2Cl)s1,0,10µM,0,0,0,0
CC1CCN(S(=O)(=O)c2ccc3c(ccc(=O)n3CC(=O)Nc3ccc(C(C)C)cc3)c2)CC1,0,-,-,-,-,-
COc1ccc(C(=O)N/N=C/c2ccc3cccc(OCc4ccccc4)c3n2)cc1,1.5µM,15µM,0,0,0,0
COc1ccc(N2CC(C)Cn3c2nc2c3c(=O)n(Cc3ccccc3)c(=O)n2C)c(OC)c1 (stereo not drawn),0,18µM,0,0,0,0
CCCCN(C)CC(O)Cn1cc(/C=C/C(=O)c2ccc(OC)c(OC)c2)c2ccccc21 (stereo not drawn),0,-,-,0,-,-
Cc1cc(/C=C2/C(=N)N3C(=NC2=O)SN=C3S(C)(=O)=O)c(C)n1-c1ccc(F)cc1,1.5µM,?,0,?,?,0
O=C(CSc1nnc(-c2ccccc2F)o1)Nc1ccccc1Cl,0,-,-,-,-,-
COc1ccc(-c2cc(C(=O)Nc3ccc(C)c(C)c3)no2)cc1,0,0,0,-,0,0
COc1cc(/C=C2\SC(=S)N(Nc3ccccc3)C2=O)cc(OC)c1OC,0,0,0,0,0,0
COc1ccc(C)cc1NC(=O)CSc1ncc2c(n1)-c1ccc(Cl)cc1N(Cc1ccccc1)S2(=O)=O,0,-,-,-,-,-
COc1ccc(N2Cc3cccc(C(=O)Nc4ccc(C)cc4)c3C2=O)cc1,0,-,-,0,-,-
O=c1[nH]cnc2sc(-c3ccccc3)cc12,15.1µM,?,?,0,0,0
CC(=O)c1ccccc1OCC(O)CN1CCN(CCN2C(=O)c3cccc4cccc(c34)C2=O)CC1 (stereo not drawn),0,?,0,0,0,0
CC(NC(=O)c1ccc2ccccc2n1)c1ccc(Br)cc1 (stereo not drawn),0,0,0,-,0,0
Cc1ccc(C(=O)N/C(=C\c2ccccc2)C(=O)NCc2ccncc2)cc1,0,1.84µM,0,0,0,0
CC1CCc2c(C(=O)Nc3ccccn3)csc2C1 (stereo not drawn),2.1µM,?,3.2µM,-,?,3.5µM
Cn1cc(/C=C2\SC(=O)N(c3ccccc3)C2=O)c2ccccc21,0,?,3.98µM,?,?,3.55µM
O=C(O)CCC(=O)Nc1ccc(N2CCCCCC2)cc1,19µM,?,0,?,0,0
COc1cccc(/C=C/C(=O)OCC(=O)Nc2ccc(Cl)c(S(=O)(=O)N(C)C)c2)c1OC,13.5µM,0,0,0,0,0
COc1ccc(CCC(C)NC(=O)Cc2ccc(OC)c(OC)c2)c(OC)c1 (stereo not drawn),0,18µM,0[1.84 µM],-,0,0
COc1ccc(C(=O)Nc2cc3c(cc2C(=O)O)OCCCO3)c(OC)c1,0,0,0,-,0,0
O=C(N/N=C/c1sc(N2CCOCC2)nc1-c1ccccc1)c1ccccc1O,?,18.4µM,0,0,0,0
Fc1ccc(-n2ncc3c(NC4CCCCCC4)ncnc32)cc1,4.8µM,-,-,-,-,-
SMILES,FLuc counter,ELG1 repair inh,Rab9 promoter act,SMN2 splice up,ELG1 genotoxic,NPC1 prom act
COc1ccc(C)cc1NS(=O)(=O)c1ccc2c3c(cccc13)C(=O)N2,0,-,-,0,-,-
Cc1nc2ccc(NC(=O)NCCCO)cc2s1,0[2.3 µM],?,?,13µM,0,?
O=S1(=O)CCN2C(=N1)Sc1c2ccc2c1CCCC2,15.1µM,?,0,0,?,0
CCOc1ccc(C(=O)Nc2cccc(-c3ccc(N4CCOCC4)nn3)c2)cc1OCC,1.2µM,?,4µM,-,0,?
CCNC(=S)NNC(=O)c1csc2c1CCC(C)C2 (stereo not drawn),0,0,0,0,0,0
COc1cccc2cc(C(=O)NCC3CCCO3)c(=O)oc12 (stereo not drawn),?,?,0,0,?,0
Oc1cc(CN2COc3ccccc32)c(O)cc1CNC1CCCCC1,-,-,-,0[9.22 µM],-,-
COc1ccc(/C(C)=N/NC(=O)c2nc(C)cc(C)n2)cc1,24µM,?,?,11µM,5.6µM,?
COc1ccc(/C=C2\Sc3ccc(C(=O)N4CCCC4)cc3N(C)C2=O)cc1OC,0,?,0,-,0,0
CC(C)c1ccc(NC(=O)Cn2cc(S(=O)(=O)Cc3cccc(Cl)c3)c3ccccc32)cc1,0,-,-,-,-,-
O=C(NCc1ccccc1)c1ccc2c(=O)n3c(nc2c1)CCCCC3,0,0,0,-,0,0
